Experimental data from the supplement of paper PMC4466140.

Target: AgAbp1
Assay: SPOT peptide array binding signal intensity (averaged, normalized) (arbitrary units (background-subtracted, floor 0; scale differs between SH3 domains)); higher = stronger binding of the SH3 domain to the peptide
Outline: (§1)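 Four yeast species supplied the SH3 domains, which were expressed as GST fusions in E. coli BL21(DE3) and purified on glutathione Sepharose. Incubation with cellulose membranes carrying synthetic 15-mer peptides, cysteines exchanged for serines, ran overnight at 4°C at 10 μg/ml in TBS-based blocking buffer. Binding signal is reported as normalized, background-subtracted spot intensity averaged over replicates, in arbitrary units not shared between domains.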

Binder | SPOT peptide array binding signal intensity
APPLPPTAPPPPSLP | ≤ 0

Target: AgBbc1
Assay: as above
Outline: as §1

Binder | SPOT peptide array binding signal intensity
APPLPPTAPPPPSLP | ≤ 0

Target: AgBem1-D1
Assay: as above
Outline: as §1

Binder | SPOT peptide array binding signal intensity
APPLPPTAPPPPSLP | ≤ 0

Target: AgBzz1-D1
Assay: as above
Outline: as §1

Binder | SPOT peptide array binding signal intensity
APPLPPTAPPPPSLP | ≤ 0

Target: AgBzz1-D2
Assay: as above
Outline: as §1

Binder | SPOT peptide array binding signal intensity
APPLPPTAPPPPSLP | 3

Target: AgCyk3
Assay: as above
Outline: as §1

Binder | SPOT peptide array binding signal intensity
APPLPPTAPPPPSLP | ≤ 0

Target: AgFus1
Assay: as above
Outline: as §1

Binder | SPOT peptide array binding signal intensity
APPLPPTAPPPPSLP | ≤ 0

Target: AgHof1
Assay: as above
Outline: as §1

Binder | SPOT peptide array binding signal intensity
APPLPPTAPPPPSLP | 116

Target: AgHse1
Assay: as above
Outline: as §1

Binder | SPOT peptide array binding signal intensity
APPLPPTAPPPPSLP | 13

Target: AgLsb1
Assay: as above
Outline: as §1

Binder | SPOT peptide array binding signal intensity
APPLPPTAPPPPSLP | ≤ 0

Target: AgLsb4
Assay: as above
Outline: as §1

Binder | SPOT peptide array binding signal intensity
APPLPPTAPPPPSLP | 3

Target: AgMyo5
Assay: as above
Outline: as §1

Binder | SPOT peptide array binding signal intensity
APPLPPTAPPPPSLP | 2800

Target: AgNbp2
Assay: as above
Outline: as §1

Binder | SPOT peptide array binding signal intensity
APPLPPTAPPPPSLP | ≤ 0

Target: AgRvs167
Assay: as above
Outline: as §1

Binder | SPOT peptide array binding signal intensity
APPLPPTAPPPPSLP | ≤ 0

Target: AgSho1
Assay: as above
Outline: as §1

Binder | SPOT peptide array binding signal intensity
APPLPPTAPPPPSLP | ≤ 0

Target: AgSla1-D1-D2
Assay: as above
Outline: as §1

Binder | SPOT peptide array binding signal intensity
APPLPPTAPPPPSLP | 2

Target: AgSla1-D3
Assay: as above
Outline: as §1

Binder | SPOT peptide array binding signal intensity
APPLPPTAPPPPSLP | 0.5

Target: CaAbp1-D1
Assay: as above
Outline: as §1

Binder | SPOT peptide array binding signal intensity
APPLPPTAPPPPSLP | ≤ 0

Target: CaAbp1-D2
Assay: as above
Outline: as §1

Binder | SPOT peptide array binding signal intensity
APPLPPTAPPPPSLP | ≤ 0

Target: CaBbc1
Assay: as above
Outline: as §1

Binder | SPOT peptide array binding signal intensity
APPLPPTAPPPPSLP | ≤ 0

Target: CaBem1-D1
Assay: as above
Outline: as §1

Binder | SPOT peptide array binding signal intensity
APPLPPTAPPPPSLP | 1

Target: CaBzz1-D1
Assay: as above
Outline: as §1

Binder | SPOT peptide array binding signal intensity
APPLPPTAPPPPSLP | ≤ 0

Target: CaBzz1-D2
Assay: as above
Outline: as §1

Binder | SPOT peptide array binding signal intensity
APPLPPTAPPPPSLP | ≤ 0

Target: CaCyk3
Assay: as above
Outline: as §1

Binder | SPOT peptide array binding signal intensity
APPLPPTAPPPPSLP | ≤ 0

Target: CaFus1
Assay: as above
Outline: as §1

Binder | SPOT peptide array binding signal intensity
APPLPPTAPPPPSLP | ≤ 0

Target: CaHof1
Assay: as above
Outline: as §1

Binder | SPOT peptide array binding signal intensity
APPLPPTAPPPPSLP | ≤ 0

Target: CaHse1
Assay: as above
Outline: as §1

Binder | SPOT peptide array binding signal intensity
APPLPPTAPPPPSLP | ≤ 0

Target: CaLsb1
Assay: as above
Outline: as §1

Binder | SPOT peptide array binding signal intensity
APPLPPTAPPPPSLP | ≤ 0

Target: CaLsb4
Assay: as above
Outline: as §1

Binder | SPOT peptide array binding signal intensity
APPLPPTAPPPPSLP | ≤ 0

Target: CaMyo5
Assay: as above
Outline: as §1

Binder | SPOT peptide array binding signal intensity
APPLPPTAPPPPSLP | 2460

Target: CaNbp2
Assay: as above
Outline: as §1

Binder | SPOT peptide array binding signal intensity
APPLPPTAPPPPSLP | 7.5

Target: CaRvs167
Assay: as above
Outline: as §1

Binder | SPOT peptide array binding signal intensity
APPLPPTAPPPPSLP | 0.167

Target: CaRvs167-3
Assay: as above
Outline: as §1

Binder | SPOT peptide array binding signal intensity
APPLPPTAPPPPSLP | 2.5

Target: CaSho1
Assay: as above
Outline: as §1

Binder | SPOT peptide array binding signal intensity
APPLPPTAPPPPSLP | 8

Target: CaSla1-D1-D2
Assay: as above
Outline: as §1

Binder | SPOT peptide array binding signal intensity
APPLPPTAPPPPSLP | ≤ 0

Target: CaSla1-D3
Assay: as above
Outline: as §1

Binder | SPOT peptide array binding signal intensity
APPLPPTAPPPPSLP | ≤ 0

Target: ScAbp1
Assay: as above
Outline: as §1

Binder | SPOT peptide array binding signal intensity
APPLPPTAPPPPSLP | 0.5
